The campaign covered roughly 5,500 compounds. About 2,000 (36%) were called active. Inconclusive results (about 18%) are left out. No stated cut-off is given here; in the data, active means normalized growth mostly below about 0.91 (no sharp cut-off); inconclusive means no clear call, values can overlap the other calls; inactive means mostly above about 0.92. The list shows a part of the results.
Assay: chemical genetic growth profiling, strain panel (AID 1159580);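 further: tested at 20 µM; growth read once vehicle control cultures reached saturation at 30 °C; 1 = growth at the plate median or of vehicle wells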
Conditions: S. cerevisiae deletion strains, growth OD
[1] = locus YAL040C, strain CLN3, stronger effect = lower value
[2] = locus YCL061C, strain MRC1 (second series), stronger effect = lower value
[3] = locus YDR363W, strain ESC2, stronger effect = lower value
[4] = locus YER002W, strain NOP16, stronger effect = lower value
[5] = locus YGR078C, strain PAC10, stronger effect = lower value
[6] = locus YJR075W, strain HOC1, stronger effect = lower value
[7] = locus YMR263W, strain SAP30, stronger effect = lower value
[8] = locus YMR307W, strain GAS1, stronger effect = lower value
[9] = locus YNL128W, strain TEP1, stronger effect = lower value
[10] = locus YNL175C, strain NOP13, stronger effect = lower value
[11] = locus YNL197C, strain WHI3, stronger effect = lower value
[12] = locus YNL224C, strain SQS1, stronger effect = lower value
[13] = locus YNL322C, strain KRE1, stronger effect = lower value
[14] = locus YOR083W, strain WHI5 (second series), stronger effect = lower value

Measured: normalized growth

CCCN1CCCC2Cc3[nH]ncc3CC21 (centres undefined)
inactive: [1] 0.972 | [2] 1 | locus YDR150W, strain NUM1, stronger effect = lower value 0.995 | [3] 1.02 | [4] 0.992 | [5] 0.997 | locus YGR229C, strain SMI1, stronger effect = lower value 0.989 | [6] 1 | [7] 0.997 | [8] 0.992 | [9] 0.989 | locus YNL153C, strain GIM3, stronger effect = lower value 1.1 | [10] 0.994 | [11] 0.992 | [12] 0.98 | [13] 1.02 | [14] 0.986 | locus YPL241C, strain CIN2, stronger effect = lower value 1

CC(C)NP(=O)(NC(C)C)OP(=O)(NC(C)C)NC(C)C
inactive: [1] 0.983 | [2] 1 | [3] 0.998 | [4] 0.995 | [5] 0.991 | [6] 1.01 | [7] 0.991 | [8] 0.995 | [9] 0.99 | [10] 0.991 | [11] 0.995 | [12] 0.991 | [13] 1.01 | [14] 0.991 | locus YPL055C, strain LGE1, stronger effect = lower value 1.01

Cc1csc2ncnc(N3CCN(C(=O)Nc4ccc(SC(F)(F)F)cc4)CC3)c12
active: locus YHR030C, strain SLT2, stronger effect = lower value 0.818 | locus YLR113W, strain HOG1, stronger effect = lower value 0.806 | locus YPL256C, strain CLN2, stronger effect = lower value 0.845
inactive: locus YAR019C, strain CDC15, stronger effect = lower value 1.01 | locus YBL105C, strain PKC1, stronger effect = lower value 0.991 | locus YBR135W, strain CKS1, stronger effect = lower value 0.999 | locus YBR136W, strain MEC1, stronger effect = lower value 1 | locus YBR160W, strain CDC28, stronger effect = lower value 0.979 | locus YDL017W, strain CDC7, stronger effect = lower value 0.982 | locus YDL028C, strain MPS1, stronger effect = lower value 0.994 | locus YDL101C, strain DUN1, stronger effect = lower value 1 | locus YDL108W, strain KIN28, stronger effect = lower value 0.995 | locus YDL132W, strain cdc53, stronger effect = lower value 1 | locus YDL214C, strain PRR2, stronger effect = lower value 0.908 | locus YDR052C, strain DBF4, stronger effect = lower value 0.988 | locus YDR054C, strain cdc34, stronger effect = lower value 0.993 | locus YDR226W, strain ADK1, stronger effect = lower value 1 | locus YDR477W, strain SNF1, stronger effect = lower value 0.937 | locus YER123W, strain YCK3, stronger effect = lower value 0.902 | locus YER133W, strain GLC7, stronger effect = lower value 0.912 | locus YFL009W, strain cdc4, stronger effect = lower value 1.01 | locus YFL029C, strain CAK1, stronger effect = lower value 1 | locus YFR003C, strain YPI1, stronger effect = lower value 1.01 | locus YFR019W, strain FAB1, stronger effect = lower value 0.918 | locus YFR028C, strain CDC14, stronger effect = lower value 0.994 | locus YGR040W, strain KSS1, stronger effect = lower value 0.925 | locus YGR052W, strain FMP48, stronger effect = lower value 0.963 | locus YGR092W, strain DBF2, stronger effect = lower value 0.867 | locus YHR079C, strain IRE1, stronger effect = lower value 0.866 | locus YHR082C, strain KSP1, stronger effect = lower value 0.947 | locus YHR205W, strain SCH9, stronger effect = lower value 0.927 | locus YIL147C, strain SLN1, stronger effect = lower value 0.987 | locus YJL095W, strain BCK1, stronger effect = lower value 0.868 | locus YJL128C, strain PBS2, stronger effect = lower value 0.972 | locus YJL157C, strain FAR1, stronger effect = lower value 0.88 | locus YJR016C, strain ILV3, stronger effect = lower value 0.994 | locus YJR066W, strain TOR1 (second series), stronger effect = lower value 0.65 | locus YJR066W, strain TOR1, stronger effect = lower value 0.915 | locus YKL048C, strain ELM1, stronger effect = lower value 0.931 | locus YKL067W, strain YNK1, stronger effect = lower value 0.915 | locus YKL101W, strain HSL1, stronger effect = lower value 0.903 | locus YKL193C, strain SDS22, stronger effect = lower value 1 | locus YKL203C, strain TOR2, stronger effect = lower value 0.977 | locus YLR133W, strain CKI1, stronger effect = lower value 0.909 | locus YLR403W, strain SFP1, stronger effect = lower value 0.905 | locus YML070W, strain DAK1, stronger effect = lower value 0.886 | locus YMR001C, strain CDC5, stronger effect = lower value 0.999 | locus YMR205C, strain PFK2 (second series), stronger effect = lower value 0.903 | locus YMR277W, strain FCP1, stronger effect = lower value 1 | locus YNL006W, strain LST8, stronger effect = lower value 0.997 | locus YNL020C, strain ARK1, stronger effect = lower value 0.898 | locus YNL161W, strain CBK1, stronger effect = lower value 1 | locus YNL183C, strain NPR1, stronger effect = lower value 0.895 | locus YNL207W, strain RIO2, stronger effect = lower value 0.987 | locus YNL222W, strain SSU72, stronger effect = lower value 1 | locus YNL307C, strain MCK1 (second series), stronger effect = lower value 0.866 | locus YOL078W, strain AVO1, stronger effect = lower value 0.996 | locus YOL136C, strain PFK27, stronger effect = lower value 0.869 | locus YOR061W, strain CKA2, stronger effect = lower value 0.864 | locus YOR119C, strain RIO1, stronger effect = lower value 0.967 | locus YOR231W, strain MKK1, stronger effect = lower value 0.825 | locus YOR329C, strain SCD5, stronger effect = lower value 1 | locus YPL031C, strain PHO85, stronger effect = lower value 0.915 | locus YPL153C, strain RAD53, stronger effect = lower value 0.914 | locus YPL204W, strain HRR25, stronger effect = lower value 0.9 | locus YPL209C, strain IPL1, stronger effect = lower value 1 | locus YPR025C, strain CCL1, stronger effect = lower value 0.998 | locus YPR106W, strain ISR1, stronger effect = lower value 0.988 | locus YPR111W, strain DBF20, stronger effect = lower value 0.987 | strain NNK1, stronger effect = lower value 0.993 | strain TSCII, stronger effect = lower value 0.983
